This passage reports residual activity results from ChEMBL document CHEMBL2218924, “A broad activity screen in support of a chemogenomic map for kinase signalling research and drug discovery” (Biochem J, 2013).

Assay [1] concerns the target T1, Tyrosine-protein kinase Tec (Homo sapiens) (UniProt P42680).
T1 sequence (whole entry): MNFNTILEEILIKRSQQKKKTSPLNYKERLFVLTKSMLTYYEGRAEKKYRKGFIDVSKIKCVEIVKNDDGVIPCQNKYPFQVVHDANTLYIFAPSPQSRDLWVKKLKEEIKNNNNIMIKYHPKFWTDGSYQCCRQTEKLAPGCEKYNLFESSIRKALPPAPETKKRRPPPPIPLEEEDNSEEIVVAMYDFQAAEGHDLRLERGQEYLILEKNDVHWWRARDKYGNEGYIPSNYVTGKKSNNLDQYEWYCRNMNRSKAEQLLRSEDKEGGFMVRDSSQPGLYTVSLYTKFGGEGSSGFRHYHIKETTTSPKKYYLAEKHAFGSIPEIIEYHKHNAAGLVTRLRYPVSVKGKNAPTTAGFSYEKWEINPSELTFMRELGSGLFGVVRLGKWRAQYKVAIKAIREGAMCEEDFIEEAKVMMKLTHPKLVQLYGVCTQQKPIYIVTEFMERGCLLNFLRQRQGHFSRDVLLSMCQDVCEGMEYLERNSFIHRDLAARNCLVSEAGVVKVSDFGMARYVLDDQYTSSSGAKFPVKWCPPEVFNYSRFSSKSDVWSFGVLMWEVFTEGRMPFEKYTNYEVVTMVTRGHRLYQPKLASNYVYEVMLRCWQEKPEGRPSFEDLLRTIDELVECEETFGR
Particulars: at 1 µM.

Assay [2] deals with T1, Tyrosine-protein kinase Tec (Homo sapiens). The following applies: at 10 µM.
Assay [3] concerns the target Angiopoietin-1 receptor (Homo sapiens) (UniProt Q02763). The following applies: at 1 µM.
For assay [4] the target is unchanged. Particulars: at 10 µM.
The target of assay [5] is BDNF/NT-3 growth factors receptor (Homo sapiens) (UniProt Q16620). The following applies: at 10 µM.
Assay [6] concerns the target T2, Tyrosine-protein kinase TXK (Homo sapiens) (UniProt P42681).
T2 sequence (whole entry): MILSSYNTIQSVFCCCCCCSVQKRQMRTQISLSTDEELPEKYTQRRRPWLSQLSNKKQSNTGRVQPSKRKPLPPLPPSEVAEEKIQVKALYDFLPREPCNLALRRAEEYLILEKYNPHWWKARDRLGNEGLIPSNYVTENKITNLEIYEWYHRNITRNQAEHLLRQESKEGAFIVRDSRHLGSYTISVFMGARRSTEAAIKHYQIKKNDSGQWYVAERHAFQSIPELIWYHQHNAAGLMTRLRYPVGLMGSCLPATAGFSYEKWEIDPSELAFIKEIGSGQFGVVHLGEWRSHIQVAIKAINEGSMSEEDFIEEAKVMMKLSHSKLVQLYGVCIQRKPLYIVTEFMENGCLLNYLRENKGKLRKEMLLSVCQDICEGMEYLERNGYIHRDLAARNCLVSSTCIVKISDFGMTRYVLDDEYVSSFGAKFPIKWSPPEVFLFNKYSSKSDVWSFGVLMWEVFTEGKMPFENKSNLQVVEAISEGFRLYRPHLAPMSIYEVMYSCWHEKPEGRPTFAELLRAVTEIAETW
Particulars: at 1 µM.

The target in assay [7] is T2, Tyrosine-protein kinase TXK (Homo sapiens). The following applies: at 10 µM.
The target in assay [8] is T3, Serine/threonine-protein kinase ULK2 (Homo sapiens) (UniProt Q8IYT8).
T3 sequence (whole entry): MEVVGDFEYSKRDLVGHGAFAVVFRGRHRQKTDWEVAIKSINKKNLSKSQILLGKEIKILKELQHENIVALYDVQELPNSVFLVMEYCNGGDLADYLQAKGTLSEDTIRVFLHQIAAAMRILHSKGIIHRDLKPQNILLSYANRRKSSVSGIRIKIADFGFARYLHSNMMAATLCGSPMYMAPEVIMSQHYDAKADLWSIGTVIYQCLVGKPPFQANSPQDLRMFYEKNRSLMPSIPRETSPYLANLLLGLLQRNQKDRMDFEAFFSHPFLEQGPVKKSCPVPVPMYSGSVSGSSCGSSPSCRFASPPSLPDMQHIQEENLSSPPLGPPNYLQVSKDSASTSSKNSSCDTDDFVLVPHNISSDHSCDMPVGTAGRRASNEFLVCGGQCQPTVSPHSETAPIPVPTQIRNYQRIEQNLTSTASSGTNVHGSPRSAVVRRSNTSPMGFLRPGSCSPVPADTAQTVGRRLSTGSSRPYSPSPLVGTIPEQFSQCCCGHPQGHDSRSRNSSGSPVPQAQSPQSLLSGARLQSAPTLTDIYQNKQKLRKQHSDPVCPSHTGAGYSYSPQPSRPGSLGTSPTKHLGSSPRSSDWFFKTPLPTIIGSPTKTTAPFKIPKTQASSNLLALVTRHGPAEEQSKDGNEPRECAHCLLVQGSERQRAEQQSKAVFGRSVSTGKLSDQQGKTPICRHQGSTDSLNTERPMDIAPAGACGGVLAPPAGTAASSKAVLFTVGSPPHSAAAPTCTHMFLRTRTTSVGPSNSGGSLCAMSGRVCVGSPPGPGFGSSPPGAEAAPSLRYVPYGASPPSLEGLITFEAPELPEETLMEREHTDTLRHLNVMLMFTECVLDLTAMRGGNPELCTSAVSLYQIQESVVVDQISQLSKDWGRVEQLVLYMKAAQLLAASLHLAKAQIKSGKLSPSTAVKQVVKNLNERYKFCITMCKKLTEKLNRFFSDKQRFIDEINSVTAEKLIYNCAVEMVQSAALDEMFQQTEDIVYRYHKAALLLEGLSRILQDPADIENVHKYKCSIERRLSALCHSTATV
Particulars: at 10 µM.

The target of assay [9] is T4, Serine/threonine-protein kinase ULK3 (Homo sapiens) (UniProt Q6PHR2).
T4 sequence (whole entry): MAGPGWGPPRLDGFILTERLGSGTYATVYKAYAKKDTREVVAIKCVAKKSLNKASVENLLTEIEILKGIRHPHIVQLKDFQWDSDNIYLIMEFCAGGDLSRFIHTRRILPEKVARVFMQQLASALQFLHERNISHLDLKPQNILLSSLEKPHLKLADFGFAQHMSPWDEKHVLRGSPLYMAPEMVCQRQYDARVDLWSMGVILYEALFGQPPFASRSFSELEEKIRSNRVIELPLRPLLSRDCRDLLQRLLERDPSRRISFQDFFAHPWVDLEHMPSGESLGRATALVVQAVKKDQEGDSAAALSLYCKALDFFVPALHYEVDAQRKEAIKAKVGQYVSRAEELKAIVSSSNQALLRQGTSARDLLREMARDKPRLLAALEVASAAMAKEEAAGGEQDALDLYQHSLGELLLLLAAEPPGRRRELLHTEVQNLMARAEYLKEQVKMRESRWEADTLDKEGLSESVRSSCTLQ
The following applies: at 10 µM.

Assay [10] addresses Serine/threonine-protein kinase VRK2 (Homo sapiens) (UniProt Q86Y07). Particulars: at 1 µM.
The target is the same in assay [11]. The following applies: at 10 µM.
For assay [12], the target named is Serine/threonine-protein kinase WNK2 (Homo sapiens) (UniProt Q9Y3S1). The following applies: at 10 µM.
Sequence of Serine/threonine-protein kinase WNK2 (Homo sapiens) (Q9Y3S1 whole entry): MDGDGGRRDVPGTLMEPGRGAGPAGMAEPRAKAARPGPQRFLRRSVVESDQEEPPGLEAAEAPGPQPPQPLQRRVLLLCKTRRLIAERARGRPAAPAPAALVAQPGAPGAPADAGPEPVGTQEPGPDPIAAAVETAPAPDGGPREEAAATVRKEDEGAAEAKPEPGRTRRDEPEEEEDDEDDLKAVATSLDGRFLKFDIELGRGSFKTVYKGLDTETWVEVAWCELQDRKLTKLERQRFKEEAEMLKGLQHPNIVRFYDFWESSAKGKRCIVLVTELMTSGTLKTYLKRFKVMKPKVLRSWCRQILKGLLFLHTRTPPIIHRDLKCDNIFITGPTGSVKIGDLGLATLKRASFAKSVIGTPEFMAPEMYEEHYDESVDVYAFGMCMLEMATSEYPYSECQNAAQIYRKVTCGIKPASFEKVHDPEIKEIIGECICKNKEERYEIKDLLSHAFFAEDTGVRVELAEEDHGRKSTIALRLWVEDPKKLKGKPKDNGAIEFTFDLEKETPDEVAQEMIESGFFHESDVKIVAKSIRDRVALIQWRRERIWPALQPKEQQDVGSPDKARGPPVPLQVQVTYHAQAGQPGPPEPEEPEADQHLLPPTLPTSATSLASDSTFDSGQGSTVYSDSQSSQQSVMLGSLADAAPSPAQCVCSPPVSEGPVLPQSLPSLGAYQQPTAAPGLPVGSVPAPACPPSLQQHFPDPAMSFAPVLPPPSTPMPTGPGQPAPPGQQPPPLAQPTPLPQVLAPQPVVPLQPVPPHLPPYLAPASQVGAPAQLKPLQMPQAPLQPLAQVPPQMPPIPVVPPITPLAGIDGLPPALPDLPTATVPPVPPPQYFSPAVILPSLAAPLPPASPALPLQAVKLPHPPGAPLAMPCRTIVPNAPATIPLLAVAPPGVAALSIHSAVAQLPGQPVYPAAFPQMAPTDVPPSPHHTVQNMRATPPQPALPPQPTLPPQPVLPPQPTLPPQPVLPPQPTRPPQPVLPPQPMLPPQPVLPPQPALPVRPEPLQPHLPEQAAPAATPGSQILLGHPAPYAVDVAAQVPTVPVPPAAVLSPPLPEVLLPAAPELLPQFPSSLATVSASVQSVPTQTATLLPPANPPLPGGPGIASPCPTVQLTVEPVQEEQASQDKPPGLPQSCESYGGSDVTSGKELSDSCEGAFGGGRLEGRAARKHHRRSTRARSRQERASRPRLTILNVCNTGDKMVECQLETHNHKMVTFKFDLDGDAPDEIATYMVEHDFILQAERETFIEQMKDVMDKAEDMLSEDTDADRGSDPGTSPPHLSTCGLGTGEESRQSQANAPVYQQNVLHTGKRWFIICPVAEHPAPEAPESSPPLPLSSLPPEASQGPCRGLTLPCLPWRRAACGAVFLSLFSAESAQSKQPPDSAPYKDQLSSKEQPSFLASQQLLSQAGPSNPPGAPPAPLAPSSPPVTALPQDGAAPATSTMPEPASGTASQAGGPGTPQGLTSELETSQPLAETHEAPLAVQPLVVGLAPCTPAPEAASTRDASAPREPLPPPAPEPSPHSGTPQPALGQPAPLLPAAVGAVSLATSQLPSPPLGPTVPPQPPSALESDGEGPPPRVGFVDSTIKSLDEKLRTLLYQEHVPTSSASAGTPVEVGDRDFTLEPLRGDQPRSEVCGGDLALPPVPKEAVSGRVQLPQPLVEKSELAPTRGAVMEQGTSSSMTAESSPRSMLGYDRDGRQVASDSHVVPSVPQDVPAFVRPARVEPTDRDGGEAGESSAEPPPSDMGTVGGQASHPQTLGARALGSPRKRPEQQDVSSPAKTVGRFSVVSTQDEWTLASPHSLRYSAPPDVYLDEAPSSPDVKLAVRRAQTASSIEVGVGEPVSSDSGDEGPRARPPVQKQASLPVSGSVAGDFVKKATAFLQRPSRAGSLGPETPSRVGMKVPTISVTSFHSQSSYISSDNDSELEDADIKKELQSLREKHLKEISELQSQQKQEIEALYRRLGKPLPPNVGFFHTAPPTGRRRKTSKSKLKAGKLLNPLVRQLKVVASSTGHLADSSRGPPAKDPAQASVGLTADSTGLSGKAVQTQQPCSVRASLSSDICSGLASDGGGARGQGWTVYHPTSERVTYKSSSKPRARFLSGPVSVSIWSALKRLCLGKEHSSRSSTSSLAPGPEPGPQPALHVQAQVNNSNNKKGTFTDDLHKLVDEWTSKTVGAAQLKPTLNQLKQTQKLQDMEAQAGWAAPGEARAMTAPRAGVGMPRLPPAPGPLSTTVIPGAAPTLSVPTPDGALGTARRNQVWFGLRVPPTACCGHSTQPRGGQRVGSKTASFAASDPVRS
Assay [13] addresses Serine/threonine-protein kinase WNK3 (Homo sapiens) (UniProt Q9BYP7). Particulars: at 10 µM.
The target in assay [14] is High affinity nerve growth factor receptor (Homo sapiens) (UniProt P04629). Particulars: at 1 µM.
Sequence of High affinity nerve growth factor receptor (Homo sapiens) (P04629 33-796 limits assumed): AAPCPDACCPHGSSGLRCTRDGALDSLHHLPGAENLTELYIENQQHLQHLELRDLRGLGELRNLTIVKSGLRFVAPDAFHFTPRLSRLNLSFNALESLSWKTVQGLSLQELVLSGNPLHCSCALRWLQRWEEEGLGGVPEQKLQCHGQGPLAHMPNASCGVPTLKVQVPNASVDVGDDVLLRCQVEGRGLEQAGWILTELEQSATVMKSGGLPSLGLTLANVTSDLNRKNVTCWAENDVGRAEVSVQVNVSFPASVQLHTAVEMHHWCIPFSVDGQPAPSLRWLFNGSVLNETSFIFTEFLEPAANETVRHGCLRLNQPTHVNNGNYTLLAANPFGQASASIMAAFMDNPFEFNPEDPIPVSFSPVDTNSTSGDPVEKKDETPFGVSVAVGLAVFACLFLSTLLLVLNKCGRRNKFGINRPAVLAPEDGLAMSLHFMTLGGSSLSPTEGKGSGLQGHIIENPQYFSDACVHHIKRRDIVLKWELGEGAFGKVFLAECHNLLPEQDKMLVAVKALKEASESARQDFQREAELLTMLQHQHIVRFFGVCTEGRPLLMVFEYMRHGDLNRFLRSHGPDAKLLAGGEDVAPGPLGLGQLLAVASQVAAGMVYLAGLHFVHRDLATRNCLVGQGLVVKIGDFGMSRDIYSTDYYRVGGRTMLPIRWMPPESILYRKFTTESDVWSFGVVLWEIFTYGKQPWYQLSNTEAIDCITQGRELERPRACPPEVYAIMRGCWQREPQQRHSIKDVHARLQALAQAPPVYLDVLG
Assay [15] has the same target. The following applies: at 10 µM.
The target in assay [16] is BDNF/NT-3 growth factors receptor (Homo sapiens) (UniProt Q16620). The following applies: at 1 µM.
Assay [17] deals with T3, Serine/threonine-protein kinase ULK2 (Homo sapiens). Particulars: at 1 µM.
Assay [18] deals with T4, Serine/threonine-protein kinase ULK3 (Homo sapiens). The following applies: at 1 µM.
For assay [19], the target named is Serine/threonine-protein kinase WNK2 (Homo sapiens) (UniProt Q9Y3S1). The following applies: at 1 µM.
The target in assay [20] is Serine/threonine-protein kinase WNK3 (Homo sapiens) (UniProt Q9BYP7). The following applies: at 1 µM.
Sequence of Serine/threonine-protein kinase WNK3 (Homo sapiens) (Q9BYP7 whole entry): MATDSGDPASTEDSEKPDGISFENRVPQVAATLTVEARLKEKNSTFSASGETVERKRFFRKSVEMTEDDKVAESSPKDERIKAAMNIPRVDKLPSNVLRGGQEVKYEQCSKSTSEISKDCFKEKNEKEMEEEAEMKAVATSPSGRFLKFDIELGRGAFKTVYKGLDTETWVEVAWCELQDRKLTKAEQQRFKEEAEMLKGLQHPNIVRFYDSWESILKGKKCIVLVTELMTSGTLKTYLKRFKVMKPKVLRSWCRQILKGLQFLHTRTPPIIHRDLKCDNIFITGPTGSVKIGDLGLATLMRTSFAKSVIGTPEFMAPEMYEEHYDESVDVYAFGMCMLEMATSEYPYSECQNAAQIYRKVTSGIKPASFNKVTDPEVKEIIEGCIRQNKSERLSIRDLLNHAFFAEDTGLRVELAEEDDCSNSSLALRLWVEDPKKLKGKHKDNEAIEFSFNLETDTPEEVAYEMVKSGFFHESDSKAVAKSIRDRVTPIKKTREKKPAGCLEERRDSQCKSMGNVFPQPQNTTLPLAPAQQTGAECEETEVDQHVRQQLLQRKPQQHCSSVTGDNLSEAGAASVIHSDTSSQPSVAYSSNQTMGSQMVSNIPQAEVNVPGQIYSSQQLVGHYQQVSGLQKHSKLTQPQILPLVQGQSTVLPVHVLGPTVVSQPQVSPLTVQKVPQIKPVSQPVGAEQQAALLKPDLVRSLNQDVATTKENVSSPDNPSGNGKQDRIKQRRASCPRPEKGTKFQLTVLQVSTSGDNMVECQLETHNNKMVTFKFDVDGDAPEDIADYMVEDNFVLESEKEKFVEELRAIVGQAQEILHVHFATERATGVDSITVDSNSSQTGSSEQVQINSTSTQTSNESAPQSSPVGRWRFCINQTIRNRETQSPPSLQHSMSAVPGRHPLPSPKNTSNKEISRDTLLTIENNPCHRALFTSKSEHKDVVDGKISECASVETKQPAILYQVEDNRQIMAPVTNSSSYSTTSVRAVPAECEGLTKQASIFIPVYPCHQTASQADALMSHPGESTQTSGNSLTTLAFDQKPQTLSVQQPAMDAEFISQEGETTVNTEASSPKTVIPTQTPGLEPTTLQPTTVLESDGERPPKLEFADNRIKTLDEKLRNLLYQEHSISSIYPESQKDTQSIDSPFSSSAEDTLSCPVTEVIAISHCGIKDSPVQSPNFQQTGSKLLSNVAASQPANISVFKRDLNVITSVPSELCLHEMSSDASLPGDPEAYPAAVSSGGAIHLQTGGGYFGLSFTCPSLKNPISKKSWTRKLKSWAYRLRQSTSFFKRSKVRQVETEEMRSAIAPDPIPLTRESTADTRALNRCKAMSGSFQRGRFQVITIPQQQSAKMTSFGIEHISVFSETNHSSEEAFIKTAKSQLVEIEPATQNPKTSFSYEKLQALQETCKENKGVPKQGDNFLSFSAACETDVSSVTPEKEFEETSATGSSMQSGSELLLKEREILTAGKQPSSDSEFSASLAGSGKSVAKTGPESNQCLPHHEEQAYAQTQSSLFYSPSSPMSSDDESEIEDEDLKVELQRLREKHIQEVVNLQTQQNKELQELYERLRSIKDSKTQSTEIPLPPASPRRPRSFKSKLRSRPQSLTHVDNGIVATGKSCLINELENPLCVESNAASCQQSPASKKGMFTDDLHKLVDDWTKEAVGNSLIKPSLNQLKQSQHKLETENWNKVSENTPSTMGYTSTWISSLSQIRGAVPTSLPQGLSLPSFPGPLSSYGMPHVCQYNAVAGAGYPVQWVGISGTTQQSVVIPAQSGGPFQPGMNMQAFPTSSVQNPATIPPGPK

In general, residual activity refers to the signal under treatment as a percentage of the control signal. In the case of `COc1ccc2c(c[n+](C)c3c4cc5c(cc4ccc23)OCO5)c1OC`, the residual activity came out at 86% in [1]; 66% in assay [2]; 12% in assay [3]; 3% in assay [4]; 81% in [5]; 94% in assay [6]. Further, the residual activity in assay [7] is 59%; in assay [8], 94%; in assay [9], 96%; in [10], 110% (inactive); in [11], 91%; in assay [12], 76%. In addition, the residual activity in assay [13] was determined as 84%.

In the case of `O=[N+]([O-])/C=C/c1ccc2c(c1)OCO2`, the residual activity in assay [1] was 89%; in assay [2], 90%; in assay [3] it was 80%; in [4], 60%; in [14], 94%; in assay [15], 116%. In addition, the residual activity in assay [16] came out at 120%; in assay [5] it was 119%; in assay [6] it was 76%; in [7], 77%; in [17], 102%; in [8], 92%. Moreover, the residual activity in assay [18] was 111%; in [9], 91%; in assay [10] it was 101% (inactive); in assay [11], 91%; in [19] it was 109% (inactive); in assay [12], 88%. The results for the residual activity in assay [20] and in [13] were 88% (inactive) and 94%, respectively.

For the compound `O=C1c2ccccc2-c2nc3nnnn3nc21`, the residual activity is 75% in [3]; 20% in assay [4]; 123% in assay [16]; 119% in assay [5]; 103% in [6]; 73% in assay [7]. The residual activity in [17] is 110%; in assay [8] it was 103%; in assay [10], 116% (inactive); in [11], 102%; in assay [20], 115% (inactive); in [13] it was 103%.

With `c1cc(-c2cnn3cc(-c4ccc(OCCN5CCCCC5)cc4)cnc23)ccn1`, the residual activity in assay [2] is 75%; in [4] it was 44%; in assay [14], 28%; in assay [15], 2%; in [16] it was 61%; in [5] it was 7%. In addition, the residual activity in assay [6] turned out to be 44%; in assay [7] it was 7%; in assay [17], 50%; in assay [8], 17%; in [18], 84%; in assay [9] it was 48%. In assay [10], the residual activity was 119% (inactive).

`CCc1nc(-c2ccc(OC)cc2)[nH]c1-c1ccncc1`: the residual activity in assay [1] came out at 102%; in assay [2], 75%; in assay [3], 111%; in assay [4], 106%; in assay [16] it was 113%; in assay [5], 107%. For the same compound, the residual activity in assay [6] was 100%; in assay [17] it was 115%; in assay [8] it was 105%; in assay [10] it was 113% (inactive); in assay [11] it was 101%; in assay [19], 112% (inactive). The residual activity in [12] is 100%; in assay [13] it was 108%.

For `COc1ccc2c(c1)/C(=C/c1cnc[nH]1)C(=O)N2`, the residual activity in assay [2] stood at 70%; in assay [4] it was 71%; in [14], 3%; in [15], 0%; in [6], 77%; in assay [7], 46%. Also, the residual activity in assay [17] is 81%; in assay [8] it was 23%; in assay [18], 80%; in [9], 23%; in assay [11] it was 66%; in assay [13] it was 96%.

Consider `O=C1Nc2ccc3ncsc3c2/C1=C/c1c[nH]cn1`, for which the residual activity was 91% in [1]; 42% in [2]; 67% in assay [3]; 22% in assay [4]; 3% in assay [14]; -1% in assay [15]. The residual activity was 19% in [16]; -11% in assay [5]; 82% in [6]; 30% in assay [7]; 37% in [17]; 6% in assay [8]. The residual activity is 42% in [18]; 7% in assay [9]; 75% (inactive) in [10]; 26% in assay [11]; 89% (inactive) in [19]; 57% in assay [12]. Besides, the residual activity in [20] was 84% (inactive); in [13] it was 67%.

`COc1cc2ncnc(Nc3ccc(OCc4ccccc4)cc3)c2cc1OC`: the residual activity in assay [1] turned out to be 107%; in [2], 67%; in assay [3], 106%; in assay [4] it was 78%; in assay [14], 69%; in assay [15], 72%. Also, the residual activity in assay [16] was 93%; in assay [5] it was 122%; in assay [6] it was 97%; in [7], 57%; in [17] it was 102%; in assay [8] it was 93%. Besides, the residual activity was 104% in [18]; 69% in assay [9]; 112% (inactive) in assay [10]; 97% in assay [11]; 93% (inactive) in [19]; 55% in [12]. In addition, the residual activity is 95% (inactive) in assay [20] and 64% in assay [13].

Turning to `CC(C)[C@H](CO)Nc1nc(Nc2cccc(Cl)c2)c2ncn(C(C)C)c2n1`, the residual activity in assay [1] stood at 63%; in assay [2], 8%; in [3] it was 99%; in assay [4] it was 59%; in [14], 3%; in assay [15], 1%. For the same compound, the residual activity in assay [16] was 8%; in [5], 0%; in assay [6], 66%; in assay [7] it was 16%; in assay [17] it was 83%; in [8] it was 39%. The residual activity in assay [18] is 39%; in assay [9], 7%; in assay [10], 85% (inactive); in assay [11], 30%; in assay [19], 91% (inactive); in [12], 46%. For the same compound, the residual activity in [20] was 82% (inactive); in assay [13], 51%.
